Screens as filed in PubChem BioAssay.
AHR act – AHR activators, primary screen, cell-based, luminescence, luciferase reporter, human | 2.5% of 320,000 active | activation, % at 5 µM | AHR-responsive luciferase reporter cells | AID 2796, 2010; in the data active = activation above about 47%;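 also: 0% = vehicle wells and 100% = reference agonist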
Target sequence (P35869 whole entry, looked up): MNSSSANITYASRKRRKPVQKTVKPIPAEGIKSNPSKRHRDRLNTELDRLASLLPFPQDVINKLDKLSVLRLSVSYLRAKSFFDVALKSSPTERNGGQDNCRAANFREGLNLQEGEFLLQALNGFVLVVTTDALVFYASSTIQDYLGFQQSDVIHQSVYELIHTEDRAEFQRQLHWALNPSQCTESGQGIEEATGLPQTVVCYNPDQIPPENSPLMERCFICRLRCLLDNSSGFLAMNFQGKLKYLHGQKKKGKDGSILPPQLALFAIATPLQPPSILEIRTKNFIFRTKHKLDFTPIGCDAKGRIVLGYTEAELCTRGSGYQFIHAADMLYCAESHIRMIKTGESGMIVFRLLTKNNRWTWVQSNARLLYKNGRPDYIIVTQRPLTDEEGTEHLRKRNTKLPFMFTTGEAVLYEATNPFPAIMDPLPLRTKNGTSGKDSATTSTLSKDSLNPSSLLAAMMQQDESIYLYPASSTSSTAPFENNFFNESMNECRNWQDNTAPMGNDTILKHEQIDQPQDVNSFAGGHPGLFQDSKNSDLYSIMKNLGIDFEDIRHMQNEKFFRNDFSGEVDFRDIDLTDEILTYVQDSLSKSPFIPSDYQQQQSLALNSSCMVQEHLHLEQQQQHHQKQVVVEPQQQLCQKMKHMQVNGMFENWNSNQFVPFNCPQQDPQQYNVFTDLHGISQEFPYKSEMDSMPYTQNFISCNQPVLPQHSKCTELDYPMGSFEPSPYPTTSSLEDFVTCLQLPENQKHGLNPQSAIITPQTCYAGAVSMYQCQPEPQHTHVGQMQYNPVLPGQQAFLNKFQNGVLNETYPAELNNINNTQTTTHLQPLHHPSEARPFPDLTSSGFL
SENP8 block-1 – SENP8 protease inhibitors, primary screen, biochemical, luminescence; Sentrin-specific protease 8 (Homo sapiens), Q96LD8; purified SENP8, Z-RLRGG-aminoluciferin cleavage; inhibition, % at 10 µM; 1.2% of 330,000 active; AID 2540, 2010; in the data active = inhibition above about 50%
SENP8 block-2 – human SENP8 protease inhibitors, primary screen, biochemical, fluorescence, Nedd8 protein substrate, uHTS. recombinant SENP8. 0.64% of 360,000 active. inhibition, % at 20 µM. Sentrin-specific protease 8 (Homo sapiens), Q96LD8; in the data active = inhibition mostly above about 40%, no sharp cut-off; inactive = mostly below about 27%
SENP6 inh – SENP6 protease inhibitors, primary screen, biochemical, luminescence, uHTS. Sentrin-specific protease 6 (Homo sapiens), Q9GZR1. Recombinant SENP6 catalytic domain, aminoluciferin luminescence. inhibition, % at 10 µM. 1.8% of 330,000 active;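 active = inhibition above about 50% at the single tested dose, limit read from the data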;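 also: plate controls were DMSO wells with enzyme for no effect and DMSO wells lacking enzyme for full effect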
SENP7 inh – SENP7 protease inhibitors, primary screen, biochemical, luminescence, uHTS; recombinant SENP7, Z-RLRGG-aminoluciferin luminescence, 40 min; AID 434973, 2010; inhibition, % at 5 µM; 1.5% of 330,000 active; Sentrin-specific protease 7 (Homo sapiens), Q9BQF6;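 active = inhibition above about 50% at the single test dose, limit read from the data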;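 also: plate controls were DMSO with enzyme for no effect and no enzyme buffer wells for full effect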
EBI2 antag – EBI2 receptor antagonists, beta-arrestin recruitment, primary screen, cell-based, luminescence, 7a,25-OHC stimulation, uHTS. G-protein coupled receptor 183 (Homo sapiens), P32249. 7a,25-OHC stimulated. inhibition, % at 5 µM. 0.81% of 360,000 active. AID 651636, 2012; in the data active = inhibition above about 38%;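 also: enzyme fragment complementation signal reports receptor beta-arrestin coupling in cells; 0% = agonist plus DMSO wells and 100% = wells without agonist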
SENP8 confirm – SENP8 protease inhibitors, retest, confirmation, biochemical, luminescence, single concentration | shares compounds with SENP7 inh | Recombinant SENP8, Z-RLRGG-aminoluciferin luminescence, 60 min | inhibition, % at 12.5 µM | 40% of 6,200 active | AID 488912, 2010;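 active = mean inhibition across replicates above about 50%, limit read from the data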
SENP6 confirm – SENP6 protease inhibitors, confirmation, biochemical, luminescence, single concentration; shares compounds with SENP7 inh; recombinant SENP6, Z-RLRGG-aminoluciferin luminescence; inhibition, % at 12.5 µM; 58% of 6,200 active; AID 488915, 2010
SENP7 confirm – SENP7 protease inhibitors, retest, confirmation, biochemical, luminescence, single concentration. shares compounds with SENP7 inh. 69% of 6,200 active. recombinant SENP7, Z-RLRGG-aminoluciferin luminescence, 40 min. inhibition, % at 12.5 µM. AID 488917, 2010
Casp3 select – caspase-3 protease inhibitors, confirmation, selectivity assay for SENP inhibitor project, biochemical, single concentration. shares compounds with SENP7 inh. purified caspase-3, Z-DEVD-aminoluciferin luminescence, 60 min. inhibition, % at 12.5 µM. 60% of 6,200 active. AID 488918, 2010;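 active = mean inhibition above about 50%, limit read from the data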;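 also: plate controls were enzyme with DMSO for no effect and wells without caspase-3 for full effect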
SENP luc ctr – luminescence interference (SENP counter-screen). shares compounds with SENP7 inh. Pre-incubated SENP8/Z-RLRGG-aminoluciferin, luciferase luminescence interference. inhibition, % at 12.5 µM. 39% of 6,200 active. AID 488919;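 active = mean inhibition above about 50% when retested at one dose, limit read from the data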;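 also: plate controls were DMSO wells with completed reaction for no effect and substrate without enzyme for full effect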
An asterisk follows results filed as active; · = no result given. Most compounds without a hit are left out; they make up all but 5% or so of the library.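 The calls were made as follows, unless noted: active = mean inhibition above about 50% in the one-dose retest (limit read from the data); inactive = the rest.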

SMILES	AHR act	SENP8 block-1	SENP8 block-2	SENP6 inh	SENP7 inh	EBI2 antag	SENP8 confirm	SENP6 confirm	SENP7 confirm	Casp3 select	SENP luc ctr
Cc1cccn2c(=O)c3cc(C(=O)NCC4CCCO4)c(=N)n(CC4CCCO4)c3nc12 (configuration not stated)	3.0	-1.1	-297.2	-0.6	-4.2	-2.1	·	·	·	·	·
Cc1ccsc1C=C1C(=O)c2ccccc2C1=O	18.2	43.9	30.6	10.7	68.7*	-0.1	74.4*	66.5*	78.8*	69.1*	37.0
O/N=C/c1ccc2cccc(O)c2n1	0.1	-3.6	14.2	0.5	3.7	0.7	·	·	·	·	·
CSc1nsc(/C=C/Nc2ccc(F)cc2F)c1C#N	10.6	4.7	-99.1	-5.2	-10.4	-3.5	·	·	·	·	·
CN(C)c1ccc(CNc2ccc3c(c2)ncn3C(C)(C)C)cc1	0.9	1.3	-100.0	19.4	-6.1	9.4	·	·	·	·	·
COCCSc1nnc(NC(=O)c2ccco2)s1	4.7	-7.6	-14.8	-13.8	92.4*	-17.2	-2.3	-2.8	-3.3	19.1	4.0
CC1(C)CC(=O)C2=C(C1)OC1OC(=O)CC21C (configuration not stated)	-0.3	-0.4	6.7	-4.8	-1.1	-11.4	·	·	·	·	·
O=C(COc1ccccc1)N1CCN(c2ncccn2)CC1	4.4	-17.3	-1.9	-8.1	-2.8	23.9	·	·	·	·	·
CC(C)=CCC[C@](C)(OC1OC(COC2OCC(O)C(O)C2O)C(O)C(O)C1O)C1CC[C@]2(C)C1C(O)CC1[C@@]3(C)CCC(O[C@@H]4O[C@H](CO)C(O)C(O)C4O[C@@H]4OC(CO)C(O)C(O)C4O)C(C)(C)C3CC[C@]12C (some centres not stated)	3.0	-3.5	-2.7	-7.1	-4.9	-0.3	·	·	·	·	·
Cc1nc2cc(NC(=O)Nc3cccc4ccccc34)ccc2n1C	-9.3	26.2	-131.1	39.3	79.9*	-38.5	18.8	20.8	74.4*	70.9*	8.9
CCOc1ccc(/C=C/C(=O)c2ccccc2)cc1	3.1	70.1*	-5.3	75.9*	83.4*	9.6	-23.8	82.7*	87.9*	33.3	80.1*
O=C(CCCOc1ccccc1)N1CCCCC1	-5.3	24.7	14.8	55.0*	47.3	-3.2	29.5	26.8	69.4*	78.7*	49.1
Cc1cccc(/C=N/NC(=O)C(C)Nc2cccc3ccccc23)n1 (configuration not stated)	11.2	77.9*	-19.7	87.7*	-5.4	-0.7	-20.3	-5.5	0.4	-6.3	-2.7
Cc1cc(C(=O)COC(=O)c2cccnc2Cl)c(C)n1CC1CCCO1 (configuration not stated)	-1.3	89.6*	9.2	89.9*	93.2*	0.7	95.3*	96.3*	101.4*	97.8*	79.5*
COCCCn1cc(CN2CC(N3CCN(CCN(C)C)CC3)CS2(=O)=O)nn1 (configuration not stated)	·	·	12.4	·	·	-11.6	·	·	·	·	·
O=C1NC(=O)C([N+](=O)[O-])=C(O)C1=O	·	·	9.1	·	·	-6.0	·	·	·	·	·
Cc1ccc(S(=O)(=O)N2c3ccccc3NC(=O)CC2C)cc1 (configuration not stated)	0.2	-8.8	29.7	-12.7	-2.1	-3.9	·	·	·	·	·
Clc1ccc(-c2nc3n(n2)Cc2ccccc2-3)cc1	74.1*	86.6*	20.4	63.1*	98.9*	20.6	-20.3	10.8	26.2	29.8	1.7
COc1cccc(-c2nnc(-c3ccc(C)o3)o2)c1	-0.6	38.9	-299.3	17.6	56.5*	-2.6	62.5*	64.5*	89.1*	82.3*	74.0*
Cc1ccc(-c2cnc3ccccc3n2)cc1C	-1.3	95.1*	-49.3	94.0*	98.2*	8.5	96.7*	99.5*	103.0*	96.5*	48.0
O=C(Nc1ccc(Br)cn1)c1ccc2ccccc2c1	47.8*	-11.3	0.0	-0.8	61.4*	29.6	-9.3	-7.0	-1.7	8.3	3.0
CCNC(=S)NNC(=O)c1cc(-c2cccc(OCC)c2)nc2ccccc12	10.2	-1.5	-64.3	-6.6	-4.5	11.1	·	·	·	·	·
COc1ccccc1NC(=O)Nc1ccc(N2CCOCC2)cc1	6.5	38.9	10.8	63.5*	55.6*	-17.6	64.8*	61.7*	87.2*	79.6*	65.7*
Cc1ccnc(N2C(=O)c3ccccc3C2O)c1 (configuration not stated)	44.3	81.4*	-1.3	85.0*	90.0*	-0.2	81.7*	82.1*	98.1*	95.8*	88.0*
Nc1nc2cc3ccccc3cc2[nH]c1=O	17.3	-12.5	-439.3	-22.1	3.5	3.2	·	·	·	·	·
SMILES	AHR act	SENP8 block-1	SENP8 block-2	SENP6 inh	SENP7 inh	EBI2 antag	SENP8 confirm	SENP6 confirm	SENP7 confirm	Casp3 select	SENP luc ctr
CCOc1ccc(-c2ccc(SCC)nn2)cc1	-5.7	79.7*	0.1	65.4*	90.1*	7.3	58.7*	68.3*	85.2*	74.3*	25.2
Cc1noc(C)c1NC(=O)N(C)C[C@H]1Oc2ccc(NS(=O)(=O)c3ccc(F)cc3)cc2C(=O)N([C@H](C)CO)C[C@@H]1C	-1.4	2.8	5.4	8.4	1.0	-5.9	·	·	·	·	·
CCOc1ccc2nc(NC(=O)c3cnccn3)sc2c1	0.2	19.9	27.2	23.7	73.9*	5.7	16.1	14.4	23.9	51.9*	14.4
CCOc1ccc2oc(C(=O)O)c(C)c2c1	2.4	2.5	-25.7	-16.9	-3.4	-5.3	·	·	·	·	·
CCCCCN(C(=O)CCC(=O)OCC(=O)NCCc1ccccc1)c1c(N)n(CCCC)c(=O)[nH]c1=O	·	·	9.8	·	·	-1.5	·	·	·	·	·
CCOc1ccc(/C=C/C2=NNC(=O)CC2)cc1	16.8	55.2*	-5.2	69.5*	73.6*	-9.9	-23.7	52.3*	87.8*	86.1*	68.5*
CC(=O)CSc1nc2cc3c(cc2cc1C#N)OCCO3	-1.4	95.1*	-284.1	91.4*	97.1*	11.8	83.5*	87.0*	58.1*	86.0*	26.9
Cn1[nH]c(CSc2ccc(Cl)cc2)cc1=O	0.9	-4.4	22.8	-4.1	11.8	-1.9	·	·	·	·	·
